# Results taken from PubChem BioAssay (NCI).
# About 79,000 compounds went through this panel and 15% of them were active in at least one assay; those are over-represented in the sample as a whole. Values without a mark were called inactive. No stated cut-off is given here; in the data, active means growth inhibition above about 70%; inactive means the rest.
# Assay: NCI Yeast Anticancer Drug Screen. Data for the mec2-1 strain (AID 157)
# Details: S. cerevisiae mec2-1 strain, at 50.0 µM, hits give high values
# Summary of the method: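 Readout is yeast growth inhibition, normalised to vehicle-treated controls, in the mec2-1 strain exposed to compound.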
row,Compound,growth inhibition [%]
1,CCOC(=O)c1ccc(-c2cccs2)[nH]1,-1.25
2,CS(=O)(=O)ON1C(=O)c2ccccc2C1=O,-52
3,O=C(Nc1cc(-c2ccccc2)[nH]n1)c1ccccc1Cl,16.6
4,C1=CCc2cc3c(cc2=C1)C=c1ccccc1=3,-19.4
5,CCCNC(=O)Nc1ccc2c(c1)Cc1cc([N+](=O)[O-])ccc1-2,2.5
6,CCCCCC(=C/c1ccccc1)/C=N/N1CCN(/N=C/C(=C/c2ccccc2)CCCCC)CC1,10.8
7,CCc1cccc(CC)c1NC1=CC(=O)C(=O)c2ccccc21,11.4
8,COc1ccc(CNc2ccccc2C(=O)O)cc1OC,2.8
9,Brc1nc(-[n+]2ccccc2)[n-]c1Br,3.75
10,COC(=O)C(N)CSc1ccc([N+](=O)[O-])cc1[N+](=O)[O-] (stereo not drawn),39.5
11,Oc1cc2cc(-c3ccccc3)[nH]c2c2ccccc12,-5.25
12,CCCCS/C=C\C(=O)OCC,-22.8
13,CCOC(=O)c1c2cccccc-2nc1Nc1cccc2c(C)ccnc12,-21
14,CC1=NN(C(=O)c2ccncc2)C(=O)C1N=Nc1ccc(F)cc1 (stereo not drawn),-10.2
15,CCOC(=O)c1ccc(NC(=O)CCCCl)cc1,-14.2
16,Cc1[nH]c(=O)[nH]c(=O)c1/C=C/C(=O)NC(CO)CS(=O)CS(C)=O (stereo not drawn),-11.2
17,C[N+]12C=CC=C1C(N1CCCC1)c1sc(-c3ccc(Cl)cc3)cc12 (stereo not drawn),-11.3
18,Cc1nc(N=C(N)N)nc2ccccc12,-8.45
19,N#CCOS(=O)(=O)O,0.45
20,Nc1ncccc1C(=O)O,-1.05
21,CN(C)CCNC(=O)c1cccc2nc3c(C(=O)NCCN(C)C)cccc3nc12,-20.4
22,COc1ccc2c(C(=O)O)cc3c4ccccc4ncc3c2c1,6.65
23,CC(C)COP(C)(=O)C(N)(C(F)(F)F)C(F)(F)F (stereo not drawn),8

# Assay: NCI Yeast Anticancer Drug Screen. Data for the sgs1 mgt1 strain (AID 161);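 further: 0% = growth of cultures given vehicle only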
# Details: S. cerevisiae sgs1 mgt1 strain, at 50.0 µM, hits give high values
# Summary of the method: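 Percent growth inhibition was derived by comparing compound-exposed mutant yeast with vehicle-exposed cultures. The strain carries alterations in DNA damage repair.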
row,Compound,growth inhibition [%]
1,CCOc1cccc(C=Nc2ccccc2SSc2ccccc2N=Cc2cccc(OCC)c2O)c1O,61.5
2,c1csc(NC(Nc2nccs2)C23CC4CC(CC(C4)C2)C3)n1,-1.4
3,O=C1C(Cc2ccc(O)cc2)NC(=S)N1c1ccccc1 (stereo not drawn),24.9
4,CO/N=C1\C(O)CC2C(C)(CCC3C2(C)CCC2(C)C4CC(C)(C)CCC4(C)CCC32C)C1C (stereo not drawn),-18.5
5,CCOc1cn(C2OC(CO)C(O)C2O)c(=O)[nH]c1=O (stereo not drawn),-16.2
6,OCC1CCN(CCOCc2ccccc2)C1 (stereo not drawn),-2.3
7,Cc1cc(C(C)(C)C)ccc1S(=O)(=O)/C=C/c1ccccc1,-6.1
8,N#CC1C=CN(Cc2ccccc2)C=C1C(=O)c1ccccc1 (stereo not drawn),-5.85
9,CC1=NN(C(=O)c2ccc(Cl)cc2)C(=O)C1N=Nc1ccc(S(=O)(=O)Nc2ccccn2)cc1 (stereo not drawn),14.7
10,CCCCCCCCCCCCCCCCOc1ccc(N)cc1,-16.3
11,O=S1(=O)C2C=CC1CCCC2,-6.9
12,Cn1ncc2c(N)nc(NCCO)nc21,-4.75
13,O=CC(O)C(O)C(O)C(O)COC1OC(CO)C(O)C(O)C1O (stereo not drawn),21.2
14,CC(O)CNCC(C)(C)N (stereo not drawn),-4.8
15,CC(=O)OCC(OC(C)=O)C(OC(C)=O)C(/C=C/N=[N+]([O-])c1ccccc1)OC(C)=O (stereo not drawn),45.5
16,O=C(/C=C/c1ccco1)CCN1CCOCC1,24.8
17,CC1CC2C3(C1)CC(C(=O)OC3=O)C2(C)C (stereo not drawn),-7.35
18,CCOC(=O)c1ccc(-c2cccs2)[nH]1,3.95
19,CS(=O)(=O)ON1C(=O)c2ccccc2C1=O,-3.9
20,O=C(Nc1cc(-c2ccccc2)[nH]n1)c1ccccc1Cl,60.5

row,Compound,growth inhibition [%]
1,C1=CCc2cc3c(cc2=C1)C=c1ccccc1=3,-11.2
2,CCCNC(=O)Nc1ccc2c(c1)Cc1cc([N+](=O)[O-])ccc1-2,-4.3
3,CCCCCC(=C/c1ccccc1)/C=N/N1CCN(/N=C/C(=C/c2ccccc2)CCCCC)CC1,22.4
4,CCc1cccc(CC)c1NC1=CC(=O)C(=O)c2ccccc21,10
5,COc1ccc(CNc2ccccc2C(=O)O)cc1OC,-1.95
6,Brc1nc(-[n+]2ccccc2)[n-]c1Br,-13.9
7,COC(=O)C(N)CSc1ccc([N+](=O)[O-])cc1[N+](=O)[O-] (stereo not drawn),40.2
8,Oc1cc2cc(-c3ccccc3)[nH]c2c2ccccc12,-1.3
9,CCCCS/C=C\C(=O)OCC,-8.5
10,CCOC(=O)c1c2cccccc-2nc1Nc1cccc2c(C)ccnc12,-2.8
11,CC1=NN(C(=O)c2ccncc2)C(=O)C1N=Nc1ccc(F)cc1 (stereo not drawn),-7.65
12,CCOC(=O)c1ccc(NC(=O)CCCCl)cc1,-8.75
13,Cc1[nH]c(=O)[nH]c(=O)c1/C=C/C(=O)NC(CO)CS(=O)CS(C)=O (stereo not drawn),9.75
14,C[N+]12C=CC=C1C(N1CCCC1)c1sc(-c3ccc(Cl)cc3)cc12 (stereo not drawn),22
15,Cc1nc(N=C(N)N)nc2ccccc12,10.7
16,N#CCOS(=O)(=O)O,-1.4
17,Nc1ncccc1C(=O)O,-2.8
18,CN(C)CCNC(=O)c1cccc2nc3c(C(=O)NCCN(C)C)cccc3nc12,-46.6
19,COc1ccc2c(C(=O)O)cc3c4ccccc4ncc3c2c1,-6.75
20,CC(C)COP(C)(=O)C(N)(C(F)(F)F)C(F)(F)F (stereo not drawn),35.6
